Molecules are shown by their SMILES. Entries with a potency or affinity are not part of this list. Calls of active or inactive are those of the source.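 How the source made its calls: active means cell-killing curve whose half-maximal dose falls at or below double the top accepted dose; inconclusive means flat fit with drops of 30 to 70%, or poor fit; inactive means the rest, including signal rises.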

The record followed here is PubChem BioAssay AID652044 (Broad Institute, 2013).

The assay can be described thus: viability loss in mouse NIH3T3 cells – cell-based, CellTiter-Glo luminescence, dry powder, cytotoxicity control for PglD inhibitor project, dose response (AID 652044). To be noted: CellTiter-Glo ATP luminescence, 48 h; series mostly up to 26 µM; activity change, negative = cytotoxic: at the top concentration. On the technique in general: ATP-based viability assays read luminescence as a measure of living cells.
In the case of `C/C=C/c1cnc2c(c1)C(=O)N([C@@H](C)CO)C[C@H](C)[C@@H](CN(C)C(=O)c1cccnc1)O2`, the “activity change, negative = cytotoxic” value was -12.1% (inactive). In the case of `O=C(C[C@@H]1CC[C@@H]2[C@H](COC[C@@H](O)CN2Cc2ccc(F)cc2)O1)N1CCc2ccccc2C1`, the “activity change, negative = cytotoxic” value was 6.57% (inactive). To `CO[C@@H]1CN(C)C(=O)c2ccc(NS(C)(=O)=O)cc2OC[C@@H](C)N(C(=O)C2CCOCC2)C[C@H]1C` belongs 8.99% [at 23.5 µM] (inactive); to `Cc1noc(C)c1NC(=O)Nc1cccc2c1O[C@H](CN(C)C(=O)Nc1cccc3ccccc13)[C@@H](C)CN([C@H](C)CO)C2=O`, 0.326% (inactive); to `CC(=O)N[C@H]1CC[C@H](CC(=O)NCc2ccc(Cl)cc2)O[C@H]1CO`, -2.34% (inactive). The same measure for `CCC(=O)Nc1ccc2c(c1)OC[C@@H](C)N(Cc1ccccn1)C[C@@H](C)[C@H](OC)CN(C)C2=O`: 6.56% (inactive); for `CO[C@H]1CN(C)C(=O)c2cc(NC(C)=O)ccc2OC[C@@H](C)NC[C@@H]1C`: 5.85% (inactive); for `C[C@H]1CN([C@@H](C)CO)C(=O)c2cccc(NC(=O)Nc3ccccc3)c2O[C@H]1CN(C)C`: -4.25% (inactive).

As for `COCC#Cc1cnc2c(c1)C(=O)N([C@@H](C)CO)C[C@H](C)[C@@H](CN(C)C(=O)C1CCC1)O2`, the “activity change, negative = cytotoxic” value was -10.5% (inactive).

`O=C(C[C@@H]1C[C@@H]2c3cc(NC(=O)NC4CCCCC4)ccc3O[C@@H]2[C@@H](CO)O1)NCc1cccnc1`: the “activity change, negative = cytotoxic” value is 2.95% (inactive).

For `CC=Cc1ccc2n(c1=O)C[C@@H]1[C@@H](CO)[C@H](C(=O)NCCOC)[C@H]2N1Cc1nccs1` (mixture of isomers), the “activity change, negative = cytotoxic” value is 7.23% (inactive). As to `O=C(N[C@H]1C=C[C@@H](CC(=O)N2CCCCC2)O[C@H]1CO)c1ccc2c(c1)OCO2`, the “activity change, negative = cytotoxic” value was -2.65% (inactive).
